Source: PubChem BioAssay (National Center for Advancing Translational Sciences (NCATS))
Only some compounds are listed: those with a hit (about 3.1% of all), similar ones and a draw of the others.
Tb PFK block: qHTS Assay to Find Inhibitors of T. brucei phosphofructokinase. Potency, µM (doses to about 57.5 µM), for inactives: at the highest dose activity, negative = inhibition, usual class: inhibitors. AID 485367, 2010. ATP-dependent 6-phosphofructokinase (Trypanosoma brucei brucei), O15648. T. brucei PFK, ADP-Glo luminescence. hit rate 0.17% among 330,000;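 note: 0% = uninhibited 1x PFK enzyme wells and -100% = no-enzyme wells; nearly all actives have a fitted effect of over 60% in size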
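ADP-Glo luminescence quantified ADP after 45 min at room temperature, with 1.25 nM T. brucei PFK, 0.1 mM ATP and 0.5 mM fructose-6-phosphate in pH 8.0 TEA buffer. qHTS titrations up to 57 µM; curves classified by quality.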
PLK1 PBD inh: qHTS for Inhibitors of PLK1-PDB (polo-like kinase 1 - polo-box domain): Primary Screen; Plk1 PBD binding of FITC phosphopeptide, fluorescence polarization; Potency, µM, for the others: max response, negative = inhibition, hits mostly inhibitors; hit rate 2.8% among 360,000; AID 720504, 2013; note: series mostly up to about 57 µM; % is set by controls: 0 for no effect and ±100 for the full control effect; nearly all actives have a fitted effect of over 65% in size
Target sequence (P53350 whole entry, looked up, the tested form may be a part): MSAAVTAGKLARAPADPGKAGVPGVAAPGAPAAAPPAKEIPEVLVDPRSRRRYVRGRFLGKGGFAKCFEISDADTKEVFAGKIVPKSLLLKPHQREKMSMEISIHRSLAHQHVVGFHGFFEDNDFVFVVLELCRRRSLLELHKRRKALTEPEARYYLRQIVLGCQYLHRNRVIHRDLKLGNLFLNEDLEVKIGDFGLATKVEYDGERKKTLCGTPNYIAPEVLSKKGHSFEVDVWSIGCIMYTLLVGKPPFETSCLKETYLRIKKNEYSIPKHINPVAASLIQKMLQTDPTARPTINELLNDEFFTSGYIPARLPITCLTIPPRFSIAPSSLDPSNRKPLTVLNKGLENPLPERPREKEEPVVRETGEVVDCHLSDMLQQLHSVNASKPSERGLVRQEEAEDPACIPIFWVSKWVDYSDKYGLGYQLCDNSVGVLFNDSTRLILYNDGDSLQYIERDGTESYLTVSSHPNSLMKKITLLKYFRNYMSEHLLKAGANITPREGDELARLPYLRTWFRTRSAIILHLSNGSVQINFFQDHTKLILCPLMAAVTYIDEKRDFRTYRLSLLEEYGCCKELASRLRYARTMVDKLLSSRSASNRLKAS
VDR inhibitor: Inhibitors of the vitamin D receptor (VDR): qHTS; VDR-SRC2-3 peptide fluorescence polarization, 2 h; Potency, µM, inactives show max response, negative = inhibition, actives largely listed as inhibitors; hit rate 0.93% among 400,000; AID 504847, 2011; note: % is set by controls: 0 for no effect and ±100 for the full control effect
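After 23 nl compound addition and a short centrifugation, plates sat for 2 hours at ambient temperature; polarization of fluorescence then indicated loss of VDR binding to peptide SRC2-3.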
TDP1 block: qHTS Assay for Inhibitors of Tyrosyl-DNA Phosphodiesterase (TDP1); hit rate 0.28% among 350,000; Potency, µM (doses to about 130 µM), without a hit: top-dose activity change, negative = inhibition, most hits filed as inhibitors; Tyrosyl-DNA phosphodiesterase 1 (Homo sapiens), Q9NUW8; recombinant TDP1, AlphaScreen DNA substrate cleavage; AID 485290, 2010; note: % is set by controls: 0 for no effect and ±100 for the full control effect; nearly all actives have a fitted effect of over 40% in size
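E. coli-derived human Tdp1, 1 nM final. Cpd preinc 15 min RT; substrate 15 nM final, 5 min RT; AS bead mix 10 ug/ml final, 10 min RT. Signal loss = tyrosine-FITC cleavage. No-enzyme wells = max signal.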
Pin1 inhibitor: qHTS Assay to Find Inhibitors of Pin1 | Peptidyl-prolyl cis-trans isomerase NIMA-interacting 1 (Homo sapiens), Q13526 | Pin1 FP peptide displacement, HiFluor488, 10 min | Potency, µM (doses to about 115 µM), without a hit: at the highest dose activity, negative = inhibition, hits mostly inhibitors | hit rate 0.009% among 390,000 | AID 504891, 2011; active = well fitted inhibition curve with a large enough effect in the polarisation, with a control signal flat, not every such curve was filed as active; inconclusive = small, poorly fitted or top-dose-only effect, or effect the other way, or a change in a side signal; inactive = no such curve, though single readings can be large or run the other way; the % refers to the polarisation; note: % is set by controls: 0 for no effect and ±100 for the full control effect
S-ASM inh: Inhibitors of Secretory Acid Sphingomyelinase (S-ASM): qHTS | Sphingomyelin phosphodiesterase (Homo sapiens), P17405 | Potency, µM (top dose mostly 57.5 µM), for inactives: at the highest dose activity change, negative = inhibition, most hits filed as inhibitors | placental ASM, HMU-PC fluorogenic substrate, 60 min | hit rate 0.006% among 340,000
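Human placenta-derived ASM preincubated with compound 10 min at room temperature, then reacted with 9 uM (final) fluorogenic HMU-PC substrate for 60 min at 37 C. Stop solution raises pH to 10; fluorescence read at Ex 386/Em 447 nm.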
Active calls of the source: *; ? = inconclusive; . = no result given; [ ] = remark or other dose. Unless noted, calls come from the whole dose curve; as a rule, active = well fitted curve in the direction sought with a large enough effect; inconclusive = small, poorly fitted or top-dose-only effect, or another doubt; inactive = no such curve, though single readings can be large; an effect the other way counts as inactive or inconclusive. Potency is the fitted concentration of half-maximal effect.

SMILES	Tb PFK block	PLK1 PBD inh	VDR inhibitor	TDP1 block	Pin1 inhibitor	S-ASM inh
COc1cc(/C=C2\SC(=O)N(Cc3ccc(F)cc3)C2=O)cc([N+](=O)[O-])c1O	-2%	27µM*	?	5%	.	-2%
COC(=O)c1ccc(CSc2nnc(C)s2)cc1	-4%	3.4µM*	-22%	2%	-4%	-2%
CC1CCC(NC(=O)c2ccc3c(c2)N(Cc2ccccc2F)C(=O)c2ccccc2S3)CC1 (stereo not drawn)	.	.	12%	4%	26%	.
NC(=S)NN=Cc1nccc2ccccc12	.	-15%	?	.	-1%	-1%
Cc1ccccc1-c1ccc2ncnc(N3CCNCC3)c2c1	.	.	50µM*	.	.	.
CC(C)(C)c1cc(-c2csc(Nc3ccccc3)[n+]2Cc2ccc(C(=O)O)cc2)cc(C(C)(C)C)c1O	2%	21µM*	79µM*	6%	.	-17%
O=C(COC(=O)c1ccccc1C(=O)c1ccccc1)NCc1ccc(F)cc1	2%	24µM*	?	1%	7%	-2%
CC1(C)CN=c2s/c(=C\c3ccc(Cl)cc3)c(=O)n2C1	-2%	4.7µM*	-26%	-2%	7%	-2%
N#CC1=C2SCN(C3CCCCC3)CN2C(=O)CC1c1ccc(Cl)cc1 (stereo not drawn)	.	.	22µM*	-2%	-26%	.
CC1=C(C(=O)NC2CCCC(C)C2C)C2(CCCCC2)OC1=O (stereo not drawn)	2%	24µM*	-8%	-11%	-2%	-1%
Cc1ccc(OC(C)C(=O)N2CCN(c3ccccn3)CC2)cc1 (stereo not drawn)	.	27µM*	-24%	.	20%	-1%
CC(=O)NC(CCS(C)(=O)=O)C(=O)Nc1nccs1 (stereo not drawn)	-3%	27µM*	-18%	0%	0%	3%
O=C(Nc1cccc2ccccc12)NC1CCCCC1	7%	-6%	10%	2%	-2%	2%
COc1ccc(C2/C=C\CN(CC(C)C)C(Cc3ccccc3)C(=O)N2Cc2ccc(F)cc2)cc1 (stereo not drawn)	.	.	-22%	4%	?	.
Cc1cccc(C(=O)N2[C@@H](C(C)C)COc3cc(Br)ccc3S2(=O)=O)c1	.	21µM*	?	.	16%	-1%
C=CCn1c(SCC(=O)N2CC(=O)Nc3ccccc32)nc2scc(-c3ccccc3)c2c1=O	0%	12µM*	4%	0%	50%	-6%
S=C(c1ccc(-c2ccc(Br)cc2)o1)N1CCOCC1	-1%	?	?	.	-9%	-14%
O=C(NCCCCc1ccccc1)C1CCN(c2nc(-c3ccc(Br)cc3)cs2)CC1	.	.	.	.	41%	.
CCCCN(CC)c1nc(C)nc2c1c(C)c(C)n2-c1c(C)cc(C)cc1C	.	.	-1%	16%	.	.
CCCc1cc2c(-c3ccccc3)cc(=O)oc2cc1OCc1ccc(C(=O)O)o1	1%	24µM*	-24%	-3%	?	34%
O=C(CNC(=O)c1ccccc1)N[C@@H](C(=O)Nc1cc(C(F)(F)F)ccc1Cl)c1ccccc1	.	.	.	-2%	-13%	.
CN1C(=O)/C(=C2\SC(=S)N(CCCCCC(=O)O)C2=O)c2ccccc21	-11%	?	-9%	.	-3%	-4%
O=C(O)CCc1nn2c3ccccc3n(CC(=O)O)c2nc1=O	5%	-15%	38%	8%	10%	-2%
Cc1c(CCC(=O)O)c(=O)oc2cc3occ(-c4ccc(Cl)cc4)c3cc12	-5%	?	-29%	.	10%	15%[11.5 µM]
Nc1ccc2c(c1Cl)C(=O)c1ccc(N)c(Cl)c1C2=O	?	?	-10%	3.5µM*	?	-1%
SMILES	Tb PFK block	PLK1 PBD inh	VDR inhibitor	TDP1 block	Pin1 inhibitor	S-ASM inh
CCC1CCC2(C1)N=C(Nc1nc3ccccc3o1)NC1=C2C(=O)CCC1 (stereo not drawn)	.	.	.	2%	?	.
N#CC1=C(N)N(c2ccc(F)cc2)C2=C(C1c1ccc(O)cc1)S(=O)(=O)CC2 (stereo not drawn)	?	15µM*	4%	12%	40%	14%
Cn1cnc([N+](=O)[O-])c1S(=O)(=O)c1ccc(Cl)cc1	-7%	?	50µM*	-5%	-7%	5%
CSc1nc(N)c2ncn([C@@H]3O[C@H](COP(=O)(O)OP(=O)(O)O)C(O)[C@H]3O)c2n1 (stereo partly drawn)	.	.	2%	.	.	.
COc1cccc(S(=O)(=O)N2CCN(S(=O)(=O)c3ccc4c(c3)OCCO4)CC2)c1	.	.	.	2%	-1%	.
CCC(C)(C)C(=O)O[C@H]1C[C@@H](C)C=C2C=C[C@H](C)[C@H](CC[C@@H]3C[C@@H](O)CC(=O)O3)[C@H]21	-6%	30µM*	?	.	2%	0%
CCCCc1ccc(/C=C2\C(=O)ON=C2c2ccccc2)s1	0%	-9%	-24%	5%	-1%	-8%
COc1ccccc1N1CCN(C(=O)COc2ccc(C)cc2Br)CC1	3%	-2%	-1%	3%	-6%	-7%
NC(=O)CC(O)c1cccc(Cl)c1 (stereo not drawn)	-2%	27µM*	-10%	7%	5%	-1%
Cc1nc(SCC(=O)c2ccccc2)n[nH]1	?	27µM*	50µM*	10%	-9%	-3%
CC(=O)Oc1ccc2occ(/C=N/c3cc(=O)[nH]c(=S)[nH]3)c(=O)c2c1	-20%	5.3µM*	28µM*	-1%	?	-2%
O=C(/C=C\Nc1ccc2c(c1)OCO2)c1ccc2c(c1)OCO2	0%	11µM*	?	4%	29%	-4%
O=C(NNc1ccccc1F)c1sccc1Cl	.	.	-11%	.	-2%	.
Cc1ccccc1C(=O)NCC(=O)OC(C(=O)Nc1cc(C(F)(F)F)ccc1Cl)c1ccccc1 (stereo not drawn)	.	.	.	-3%	5%	.
CC(=O)N(C)c1ccc(N=Cc2cc3c(cc2[N+](=O)[O-])OCO3)cc1	.	-18%	7%	.	-1%	-2%
